Screens as filed in PubChem BioAssay.
NRP1-CendR mod: alters CendR peptide binding to human NRP-1 | O14786 | FAM-RPARPAR peptide binding to NRP-1, fluorescence polarization | inhibition, % at 25 µM | hit rate 0.85% among 360,000;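 active = inhibition or corrected inhibition above about 18%, plus a signal ratio from 0.5 to 1.5, limit read from the data, passing the limit was not always enough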
Target sequence (O14786 whole entry, looked up): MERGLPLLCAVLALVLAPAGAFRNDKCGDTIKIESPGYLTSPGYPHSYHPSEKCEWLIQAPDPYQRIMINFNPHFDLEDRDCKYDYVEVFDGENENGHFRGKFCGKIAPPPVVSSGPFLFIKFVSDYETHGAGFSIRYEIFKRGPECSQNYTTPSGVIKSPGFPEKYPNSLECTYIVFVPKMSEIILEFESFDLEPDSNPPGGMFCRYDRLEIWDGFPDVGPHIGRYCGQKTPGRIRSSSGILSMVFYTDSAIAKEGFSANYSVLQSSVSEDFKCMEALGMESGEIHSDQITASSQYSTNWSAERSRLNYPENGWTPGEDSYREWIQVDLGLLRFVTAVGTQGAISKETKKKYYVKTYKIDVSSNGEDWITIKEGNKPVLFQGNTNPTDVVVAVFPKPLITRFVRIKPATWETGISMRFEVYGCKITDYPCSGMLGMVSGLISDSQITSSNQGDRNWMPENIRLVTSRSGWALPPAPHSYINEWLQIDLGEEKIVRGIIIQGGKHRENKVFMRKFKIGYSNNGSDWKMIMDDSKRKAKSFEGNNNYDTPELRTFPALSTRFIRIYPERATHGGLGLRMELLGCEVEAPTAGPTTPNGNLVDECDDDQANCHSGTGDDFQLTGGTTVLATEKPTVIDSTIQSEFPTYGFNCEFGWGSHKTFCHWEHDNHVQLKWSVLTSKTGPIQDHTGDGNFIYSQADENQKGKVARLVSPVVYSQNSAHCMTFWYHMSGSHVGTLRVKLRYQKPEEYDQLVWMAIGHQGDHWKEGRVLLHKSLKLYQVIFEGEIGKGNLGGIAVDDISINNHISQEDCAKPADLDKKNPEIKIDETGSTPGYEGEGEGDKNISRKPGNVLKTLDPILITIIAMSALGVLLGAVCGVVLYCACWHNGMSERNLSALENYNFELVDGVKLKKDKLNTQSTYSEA
M18AAP inhibitor: PfM18AAP enzyme inhibition; inhibition, % at 7.35 µM; recombinant PfM18AAP, H-Glu-NHMec fluorogenic cleavage; hit rate 1.2% among 290,000; AID 1822;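 active = inhibition above the campaign mean inhibition over all tested compounds plus 3 SD, cut at about 28% in these data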;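 also: 0% = plate median of test compound wells and 100% = 2 mM ZnCl2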
CR mimetic SO: yeast age-related superoxide inhibition as caloric restriction mimetic. AID 2690. hit rate 0.18% among 330,000. superoxide response (% of plate mean), % at 10 µM. S. cerevisiae aged cells, superoxide DHE fluorescence; stronger effect = lower value;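 active = superoxide response under a set limit, about three screen SD below normal, cut at about 65% in these data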;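 also: yeast aged for seven days with compound at 30 °C before DHE staining; 100% = average MFI of all compound-treated wells on the plate with controls excluded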
APOBEC3G inh: blocks human APOBEC3G single-stranded DNA deamination; Q9HC16; recombinant A3G, ssDNA deamination FAM/TAMRA fluorescence; inhibition, % at 20 µM; hit rate 0.28% among 330,000; AID 493012;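 active = inhibition of at least 40% at 20 µM, with no more than 30% in the related APOBEC3A deaminase screen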;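 also: plate controls were DMSO wells with A3G for no effect and wells lacking A3G enzyme for full effect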
A3A deaminase: blocks human APOBEC3A ssDNA deamination; P31941; recombinant A3A, FAM/TAMRA ssDNA deamination fluorescence; inhibition, % at 20 µM; hit rate 0.41% among 330,000;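 active = at least 40% inhibition at 20 µM here, with at most 30% in a related deaminase screen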;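 also: plate controls were A3A with DMSO for no effect and wells lacking A3A enzyme for full effect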
ALR H2O2 inh: inhibitors of human sulfhydryl oxidase ALR; P55789; purified ALR, DTT oxidation, H2O2 HRP-luminol luminescence; inhibition, % (concentration not given with the values); hit rate 3.8% among 290,000; AID 485317;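 active = mean replicate inhibition above about 79%, with every replicate also reaching it, limit read from the data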
* marks the source's active call; other numbers are inactive results; ? = inconclusive; / = not tested or not shown. This is a sample that favours compounds with a hit; in the whole collection about 5.2% have one here.

SMILES | NRP1-CendR mod | M18AAP inhibitor | CR mimetic SO | APOBEC3G inh | A3A deaminase | ALR H2O2 inh
Cc1ccc(C(=O)N/C(=C/c2ccc(N(C)C)cc2)C(=O)NCC2CCCO2)cc1 (stereo not drawn) | 1.4 | 14.5 | 99.3 | -3.0 | -1.3 | 86.8*
Cc1cccc2nc(-c3ccccc3)nc(N3CCC(O)(c4ccc(Cl)cc4)CC3)c12 | 30.9* | -9.4 | 94.4 | 3.8 | 6.6 | /
O=C1C2CCCCN2C(=O)N1CCCN1CCN(c2cccc(C(F)(F)F)c2)CC1 (stereo not drawn) | 4.4 | / | / | / | / | /
O=C(CCCn1c(=S)[nH]c2ccc(Br)cc2c1=O)N1CCN(c2ccccn2)CC1 | 0.8 | 2.2 | 110.6 | -5.2 | 0.0 | 92.2*
O=C(Nc1ccccc1N1CCCC1)C1CC(=O)N(Cc2ccccc2)C1 (stereo not drawn) | -15.4 | / | 105.0 | -3.6 | 0.4 | 97.5*
CCNC(=S)/N=C(/Nc1ccccc1)Nc1nc(C)cc(C)n1 | -30.9 | 29.8* | 98.4 | -4.0 | -8.5 | /
Cc1nnc(NC(=O)c2c(-c3ccccc3)noc2C)s1 | -3.1 | -2.5 | 98.3 | 2.3 | 5.5 | 5.2
Cc1oc(-c2ccc(Cl)cc2)nc1CS(=O)CC(=O)NCCCN1CCN(Cc2ccccc2)CC1 (stereo not drawn) | -6.9 | -8.2 | 109.5 | 0.7 | -3.6 | ?
O=C(COc1ccc(Cl)cc1Cl)NC(=S)N1CCCc2ccccc21 | -7.9 | 19.4 | 100.9 | 20.6 | -0.1 | 98.3*
Cc1ccc(NCCNc2ccc(C)cc2)cc1 | 2.7 | -8.8 | 93.0 | -2.4 | -0.1 | 99.1*
NC(=O)c1c(NC(=O)c2ccccc2Cl)sc2c1CCC2 | 20.4 | 2.7 | 103.6 | -5.1 | -2.9 | 91.2*
Cn1cnc2c(ncn2C2OC(CO)C(O)C2O)c1=S (stereo not drawn) | -0.2 | / | / | / | / | /
COc1ccc(N2CCN(C(=O)c3cccc(NS(=O)(=O)c4cccc(F)c4)c3)CC2)cc1 | 3.3 | 3.9 | / | -3.5 | -4.2 | /
CCCc1c(O)nc(SCC(=O)N2CCCCC2)[nH]c1=O | 4.4 | 0.4 | 117.7 | 5.8 | -5.9 | 88.1*
CCN(C(=O)COC(=O)c1cccc(S(=O)(=O)N(C)C)c1)c1c(N)n(Cc2ccccc2)c(=O)[nH]c1=O | 1.0 | / | / | / | / | /
COCc1ccc(C(=O)N2CCCC(Nc3ccc4c(c3)OCCO4)C2)o1 (stereo not drawn) | 3.0 | 8.1 | 78.8 | -5.8 | -6.0 | 98.7*
O=C1Nc2ccc([N+](=O)[O-])cc2OC1CCN1CCN(c2ccccc2)CC1 (stereo not drawn) | -7.9 | -0.1 | 105.8 | -3.5 | 0.2 | 94.4*
COc1cc(OC)c(OC)cc1/C=N/NC(=S)NCCN1CCOCC1 | -5.6 | -7.1 | 102.5 | -4.7 | -3.5 | 6.1
COc1ccc(CNC(=O)CN(c2ccc(C)cc2)S(=O)(=O)c2c(C)noc2C)cc1 | -10.5 | 0.9 | 97.3 | 0.6 | -2.8 | -2.4
NC(=O)c1c(NC(=O)c2ccc(N3C(=O)CCC3=O)cc2)sc2c1CCCC2 | 2.9 | / | 82.7 | -0.7 | -0.8 | 93.1*
COc1cc(-c2nc3ccccc3nc2-c2ccc(O)c(OC)c2)ccc1O | -3.1 | 6.6 | 100.0 | 2.0 | 0.4 | 98.9*
CCCn1cnc2c(N)c(C)c(C)cc21 | 13.6 | 1.2 | 118.0 | -4.7 | 2.0 | 83.0*
CC(C)[C@@H](NC(=O)OC(C)(C)C)c1cc(C(=O)c2c(-c3ccccc3)[nH]c3ccccc23)c(N)s1 | -20.5 | / | / | / | / | /
CC1CCCCC1NC(=O)CN1CCC(NC(=O)c2cccc(F)c2)CC1 (stereo not drawn) | 17.1 | -7.8 | 86.1 | 3.5 | 3.1 | /
COC(=O)CSc1nnc(-c2ccccn2)n1N | 8.2 | -14.1 | 99.8 | -7.8 | 0.1 | -14.4
SMILES | NRP1-CendR mod | M18AAP inhibitor | CR mimetic SO | APOBEC3G inh | A3A deaminase | ALR H2O2 inh
CCN(CCCNC(=O)CNC(=O)c1nn(-c2ccc(OC)cc2OC)c(=O)c2ccccc12)c1cccc(C)c1 | 25.1* | 10.2 | 107.7 | 12.7 | 1.0 | -12.0
COc1cc(/C=C2/C(=O)N(c3ccc(Br)cc3)N=C2C)cc([N+](=O)[O-])c1O | / | 6.0 | 100.0 | -7.8 | -4.3 | -9.1
CCc1ccc(C(=O)CSc2ncn[nH]2)cc1 | 1.5 | 28.1* | 94.1 | -1.8 | -0.1 | 53.7
COc1ccccc1CNc1ncc(-c2ccccc2)n1C | 2.0 | 11.5 | / | -4.7 | -5.0 | /
Nc1cccc(-c2nc3ccccc3[nH]2)c1 | -3.1 | -0.4 | 80.5 | -6.7 | 0.1 | -113.2
NNC(=O)c1ccccc1CO | / | / | 82.1 | 4.1 | 3.1 | 78.6*
COc1ccc(CNC(=S)N/N=C/c2ccc(O)c(OC)c2)cc1 | -8.8 | 7.7 | 116.6 | -5.5 | -6.0 | 86.7*
COc1ccc(OC)c(S(=O)(=O)Nc2ccc(O)c3ccccc23)c1 | 2.5 | 8.1 | 118.2 | -1.8 | -5.8 | 38.2
COc1cccc(-c2noc(CCC(=O)NC3CCCC3)n2)c1 | 1.5 | -2.5 | 94.1 | -3.6 | -5.8 | -4.1
CCOc1ccc(CN2CCN(Cc3[nH]c4ccc(OC)cc4c3C)CC2CCO)cc1 (stereo not drawn) | -4.0 | 1.7 | 99.1 | -5.4 | -2.2 | 8.4
CCOCCCn1c(SCC(=O)/C(C#N)=C(\C)N)nc2ccccc2c1=O | -4.9 | 2.8 | 93.5 | -5.6 | -0.2 | -0.6
CC1CCc2[nH]c3ccc(C(=O)NCCCOC(C)C)cc3c2C1 (stereo not drawn) | 34.8* | -6.4 | 102.1 | -4.3 | -0.2 | -51.8
NS(=O)(=O)c1ccc(NC(=O)CSc2ncccn2)cc1 | 1.5 | -0.3 | 91.5 | 1.3 | 6.5 | -0.4
Cc1cc(SC(C)C(=O)Nc2c(C)n(C)n(-c3ccccc3)c2=O)nc2ccccc12 (stereo not drawn) | 12.5 | 4.6 | 91.6 | 11.1 | 3.1 | -3.3
O=C1CCCCC/C1=N/Nc1ccc(OCc2ccccc2)cc1 | 9.4 | 0.9 | 83.5 | -4.9 | -1.1 | 99.1*
O=C(NC1CC1)c1ccc(CSCc2ccccc2Cl)o1 | 5.8 | 3.8 | 97.6 | -5.7 | -5.4 | 83.8*
Oc1c(Cl)cc(Cl)cc1C=Nc1ccc2c(c1)OCCO2 | -71.2 | 13.1 | 100.2 | -0.9 | -0.2 | -5.4
CCOc1ccc(C(c2c(O)nc(SC)n(C)c2=O)c2c(O)nc(SC)n(C)c2=O)cc1 | 3.9 | -6.0 | 82.3 | 6.4 | -0.5 | 97.7*
COc1ccc(C2=CC3=C(Br)C(=O)C(C)(O)C(=O)C3=CO2)cc1 (stereo not drawn) | 17.6 | / | 92.8 | -2.1 | 5.6 | 90.2*
Cc1cc([N+](=O)[O-])nn1CC(=O)N1N=C(C(F)F)CC1(O)C(F)F (stereo not drawn) | -9.5 | -1.6 | 114.7 | 0.2 | 6.7 | /
COc1ccccc1N1C(=O)C(Cl)=C(N2CCCC2)C1=O | 3.8 | 4.4 | 102.7 | -5.2 | -3.3 | /
Cc1cc(=O)[nH]c(S/C=C/c2ccccc2)n1 | 8.2 | -1.9 | 91.9 | -6.9 | -1.4 | 98.4*
CN1C(=O)/C(=C/c2ccc(OCc3ccc(C(=O)O)cc3)c(Cl)c2)NC1=S | -20.1 | -1.6 | 99.7 | -9.3 | -7.4 | 39.1
